Compound activity (PubChem)
Giardia FBPA inh: inhibitors of Giardia lamblia fructose-1,6-bisphosphate aldolase | A8B2U2 | purified Giardia FBPA | Potency, µM (titrated, usually from 59.6 µM), without a hit: top-dose activity, negative = inhibition, actives largely listed as inhibitors | hit rate 0.71% among 290,000 | AID 2451; further: potency means the concentration at half of the fitted maximal effect; nearly all actives have a fitted effect of over 55% in size
Target sequence (A8B2U2 whole entry, looked up): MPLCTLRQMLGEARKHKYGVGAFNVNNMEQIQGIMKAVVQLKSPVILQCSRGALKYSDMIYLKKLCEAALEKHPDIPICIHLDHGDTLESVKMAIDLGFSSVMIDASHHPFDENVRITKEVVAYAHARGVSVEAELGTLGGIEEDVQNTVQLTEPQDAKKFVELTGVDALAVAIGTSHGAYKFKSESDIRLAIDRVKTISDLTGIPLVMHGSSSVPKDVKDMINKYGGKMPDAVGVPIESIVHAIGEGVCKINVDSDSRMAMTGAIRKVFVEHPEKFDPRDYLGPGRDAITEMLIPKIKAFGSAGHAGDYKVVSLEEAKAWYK
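Giardia FBPA (40 nM reagent) was preincubated 10 min at RT with compound (up to 57.5 uM final), then substrate plus GAPDH/TPI/NAD/arsenate coupling system with diaphorase/resazurin was added; resorufin fluorescence (525/598 nm) was read after 20 min.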
VACV Venus inh: inhibitors of vaccinia virus (Venus reporter) | Vaccinia virus Venus reporter expression, fluorescence | Potency, µM (series often up to 36.5 µM), without a hit: at the top dose activity change, negative = inhibition, most hits filed as inhibitors | hit rate 0.46% among 330,000 | AID 720580; calls by dose curve; tested in A549 cells; further: potency means the concentration at half of the fitted maximal effect; nearly all actives have a fitted effect of over 30% in size
HCV inh: inhibitors of hepatitis C virus infection | Huh7.5.1 HCVcc-Cre infection, luciferase reporter, 44 h | Potency, µM (doses to about 41.8 µM), for inactives: top-dose activity change, negative = inhibition, usual class: inhibitors | hit rate 3.4% among 340,000 | AID 651820; further: potency means the concentration at half of the fitted maximal effect
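Compounds are dispensed onto cells plated 4 h earlier at 1,000 per well, with HCVcc-Cre virus (about 0.5 moi) added next. Following 44 h of culture, luminescent signal is measured for 15 sec after 15 min with substrate at room temperature.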
Vaccinia mCherry: vaccinia inhibition (mCherry reporter); Vaccinia virus mCherry reporter infection, fluorescence; Potency, µM (series often up to 36.5 µM), inactives show at the top dose activity change, negative = inhibition, most hits filed as inhibitors; hit rate 0.63% among 310,000; calls by dose curve; tested in A549 cells; further: potency means the concentration at half of the fitted maximal effect; nearly all actives have a fitted effect of over 35% in size
FMDV inh: antivirals against foot and mouth disease virus; FMDV antiviral cell-based qHTS; Potency, µM (top dose mostly 57.9 µM), without a hit: at the top dose activity change, negative = inhibition, actives largely listed as inhibitors; hit rate 1.2% among 410,000; calls by dose curve; tested in HEK293T cells; further: read-out not given here; potency means the concentration at half of the fitted maximal effect; nearly all actives have a fitted effect of over 45% in size
HCMV inh: inhibitors of human cytomegalovirus; HFF cells, HCMV-luciferase reporter, 72 h; hits give low values; activity change, negative = inhibition, % at 57.5 µM; hit rate 4.5% among 410,000; in the data active means activity change below about -60%; inconclusive means no clear call, values can overlap the other calls; inactive means above about -39%
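Two-dose cell screen: HFF monolayers treated with compounds and infected with luciferase-expressing HCMV at 1 PFU/cell, 72 h at 37C, then lysed for luciferase measurement.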
Numbers without * were called inactive; i = inactive; ? = inconclusive; . = not tested or not shown; + = active, no number; [ ] = another dose, or the depositor's remark. Rows were chosen to be rich in hits. Some 7.5% of all compounds tested hit in one or more screens of this group. Unless noted, the call rests on the fitted dose curve; in most records, active means well fitted curve in the direction sought with a large enough effect; inconclusive means small, poorly fitted or top-dose-only effect, or another doubt; inactive means no such curve, though single readings can be large; an effect the other way counts as inactive or inconclusive. On the % scale 0 is the no-effect control and ±100 the full control effect.

SMILES	Giardia FBPA inh	VACV Venus inh	HCV inh	Vaccinia mCherry	FMDV inh	HCMV inh
COc1ccccc1-c1cc(C(F)(F)F)n2ncc(C(=O)N3CCc4ccccc4C3)c2n1	5%	?	11µM*	?	-29%	-13
O=C(CSCC(=O)N1CCOCC1)Nc1nc(-c2ccc3c(c2)OCO3)cs1	0%	8.9µM*	-22%	?	16%	95
C/C(=N/N=C/c1ccc(N(C)C)cc1)c1ccccc1	3%	-6%	-5%	i	10µM*	-32
Cc1cc(C)n(-c2cccc(C(=O)NCC3Cc4cccc(-c5cccnc5)c4O3)c2)n1 (stereo not given)	.	-24%	.	i	?	.
COc1ccc(C(=O)NCCn2cc(SCc3cccc(F)c3)c3ccccc32)cc1OC	.	-26%	.	-29%	18µM*	?
CCCCc1c(C)c(C#N)c2nc3ccccc3n2c1Nc1c(C)n(C)n(-c2ccccc2)c1=O	.	-21%	?	-30%	-14%	-90*
CN(c1ccc(C(=O)N2CCN(Cc3ccc4c(c3)OCO4)CC2)cc1)S(=O)(=O)c1ccccc1	0%	.	6.3µM*	.	?	-101*
CCOc1ccc(OCCOC(=O)CN(C)S(=O)(=O)c2ccc(NC(C)=O)cc2)cc1	.	-3%	9%	-9%	15%	-11
Cc1noc(C)c1COC(=O)c1cc(C)n(-c2ccccc2)c1C	4%	.	10µM*	.	-4%	103
COC(=O)N(C)C[C@@H]1OCc2cnnn2CCCC(=O)N([C@H](C)CO)C[C@@H]1C	.	-5%	.	i	-15%	-6
Cc1cc(C)cc(NC(=O)/C(C#N)=C/c2cn(CC(=O)NCc3ccco3)c3ccccc23)c1	4%	5.6µM*	?	?	?	-85*
COC(=O)C1c2ccccc2-c2ccccc21	-10%	-14%	-11%	-6%	-3%	-26
COc1ccccc1/C=C/C(=O)N1CCc2cc(OC)c(OC)cc2C1C (stereo not given)	-3%	10%	22µM*	3%	-7%	-20
CC(C)CN1C(=O)c2ccc(C(=O)Nc3ccccn3)cc2C1=O	-2%	.	-1%	.	21%	-11
CCOC(=O)Cn1c(=O)oc2cc(S(=O)(=O)Nc3ccc(N(CC)CC)cc3C)ccc21	-17%	-7%	-7%	-10%	-7%	-77*
COCCNC(=O)Cc1c(C)c2c(cc(C)c3c(C)coc32)oc1=O	-1%	.	3%	.	6%	12
Clc1ccc(-n2nnnc2-c2ccno2)cc1	-5%	-1%	15%	-9%	-4%	32
C#CCN(C[C@@H]1[C@@H](OC(=O)NCc2ccccc2F)[C@@H](OC(=O)NCc2ccccc2F)Cn2c(=O)n(CCCCCC)c(=O)n21)S(=O)(=O)c1ccc(C)cc1	.	-24%	.	-26%	-9%	-15
O=C(Nc1cc(Sc2nc3ccccc3s2)cc([N+](=O)[O-])c1)c1ccccc1	-5%	?	?	?	?	-36
COc1ccc2cc([C@H](C)C(=O)N(C)Cc3ccccc3N3CCCC3)ccc2c1	-8%	-15%	10µM*	-25%	-22%	1
CCn1cc(C(=O)N2CCN(c3ccccc3)CC2)c(=O)c2cc(S(=O)(=O)N3CCCC3)ccc21	.	-2%	.	-15%	6%	-8
Cc1cccc(-c2cc3nc(C)cc(C)n3n2)c1	-11%	-13%	10µM*	-16%	50%	172
COC1=C(Nc2ccc(O)cc2)C(=O)c2ccccc2C1=O	?	16µM*	?	14µM*	-9%	-14
CCOc1cc(/C=C2\C(=O)N(c3nc(-c4ccc(Br)cc4)cs3)N=C2c2ccccc2)ccc1O	5%	4%	-21%	-3%	5.6µM*	.
COCOCCn1cc(CN2CCS(=O)(=O)N(Cc3ccc(-c4ccc(Cl)c(Cl)c4)cc3)C(C(C)C)C2=O)nn1 (stereo not given)	.	?	.	-30%	?	-25
SMILES	Giardia FBPA inh	VACV Venus inh	HCV inh	Vaccinia mCherry	FMDV inh	HCMV inh
COC(=O)C(CO)NC(=O)C(C)NC(=O)CNC(=O)OCc1ccccc1 (stereo not given)	0%	-2%	9%	5%	-9%	-4
CC(C)NC(=O)NC(=O)CSc1nnc(COc2ccccc2F)n1C(C)C1CC2CCC1C2 (stereo not given)	-1%	.	?	.	28µM*	20
CCOC(=O)C1=C(C)NC(C)=C(C(=O)OCC)C1c1ccncc1	.	-14%	.	-9%	0%	18
Cc1cc(C)nc(N(C#N)Cc2ccc(Cl)cc2)n1	3%	-1%	5%	-1%	7%	-62*
COc1ccc(-c2cc(C(F)(F)F)n3nc(C(=O)N4CCCCC4)cc3n2)cc1	-3%	-6%	11µM*	i	.	?
Cc1cc(NC(=O)CSc2nc3cc(C(=O)NCCCOC(C)C)ccc3c(=O)n2Cc2ccco2)no1	2%	-16%	7.1µM*	-14%	-15%	-84*
CCC(CC)C(=O)Nc1cccc(C(=O)Nc2ccc(S(N)(=O)=O)cc2)c1	3%	-9%	-24%	-6%	-10%	-29
O=C(Nc1nc(-c2ccc3c(c2)OCCO3)cs1)c1ccc(S(=O)(=O)N2CCCCC2)cc1	-6%	-19%	?	-5%	.	-100*
c1ccc(NCc2nnc3n2CCCCC3)cc1	0%	6%	-5%	?	.	40
COc1ccc2c(c1)[C@H]1[C@H](CO2)[C@H](c2ccccc2)[C@]2(C)C(=O)N(CC3CCCO3)CC(=O)N12 (stereo not given in full)	.	-11%	6%	i	-13%	-4
O=C(Nc1cccc(F)c1)N1CC2(CCN(C(=O)c3cccc(F)c3)CC2)C1	1%	.	.	.	-11%	.
CCc1cc(-c2nnn(CCC3COCCO3)c2CC)cc(CC)c1-c1cn(Cc2ccc3ccccc3c2)nn1 (stereo not given)	.	?	.	?	?	-67*
COc1ccc(-c2csc(Nc3ccccc3)[n+]2CC(O)c2ccc([N+](=O)[O-])cc2)cc1 (stereo not given)	-25%	.	8.9µM*	.	?	8
Cc1nc(SC(C)C(=O)c2c(N)n(C)c(=O)n(C)c2=O)c2c(C)c(C)sc2n1 (stereo not given)	.	?	?	-19%	-29%	-19
N=c1ccn2c(n1)O[C@H]1[C@@H](CO)[C@H](O)O[C@H]12	.	?	?	0.45µM*	-20%	-98*
O=c1[nH]c(-c2ccccn2)nc2sc(-c3ccccc3)cc12	?	?	1.6µM*	4.5µM*	-67%	-112*
CC1CCCN(S(=O)(=O)c2cc3c4c(c2)CC(=O)N4CCC3)C1 (stereo not given)	.	-17%	.	-10%	-17%	-6
CCOCCn1c(=O)c2c(nc3n2CCN3c2ccc(C)c(C)c2)n(C)c1=O	.	-2%	.	-16%	-14%	14
COc1ccc(-n2c(-c3ccco3)nc3c(cnn3-c3ccccc3Cl)c2=O)cc1	.	-4%	.	-20%	?	?
Cc1cc(C)c(NC(=O)COc2nc3ccccc3nc2C)c(C)c1	4%	-6%	11µM*	-13%	-27%	?
COc1ccc(-c2ccc(=O)n(CC(=O)Nc3ccc(OC)c(OC)c3)n2)cc1	.	0%	.	-13%	-12%	+
